SF1 inhibitor: inhibitors of human nuclear receptor SF-1. actives 0.55% (n = 65,000). Q13285. inhibition, % at 10 µM. CHO-K1 Gal4-SF-1 LBD luciferase reporter. AID 525;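 active = inhibition above the mean inhibition of all tested compounds plus 3 SD, cut at about 48% in these data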;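 also: 0% = SF-1 transfected cells with DMSO and 100% = mock-transfected cells lacking SF-1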
Target sequence (Q13285 whole entry, looked up, the tested form may be a part): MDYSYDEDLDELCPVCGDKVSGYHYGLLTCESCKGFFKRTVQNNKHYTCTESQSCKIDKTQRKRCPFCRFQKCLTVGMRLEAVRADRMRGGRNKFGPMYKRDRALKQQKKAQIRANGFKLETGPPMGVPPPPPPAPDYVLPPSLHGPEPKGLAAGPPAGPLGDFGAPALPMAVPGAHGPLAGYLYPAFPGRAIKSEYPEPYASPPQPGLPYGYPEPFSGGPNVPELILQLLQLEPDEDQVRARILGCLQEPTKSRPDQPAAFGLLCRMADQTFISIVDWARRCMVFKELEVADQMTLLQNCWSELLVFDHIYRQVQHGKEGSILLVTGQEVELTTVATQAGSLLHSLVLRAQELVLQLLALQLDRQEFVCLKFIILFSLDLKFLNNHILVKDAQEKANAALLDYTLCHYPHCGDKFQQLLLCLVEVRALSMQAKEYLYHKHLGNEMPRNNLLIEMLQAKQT
The depositor's hits bear a star. This is one part of a sample in which hits are shown more often than they occur.

SMILES | SF1 inhibitor
Nc1nonc1-c1noc(CCCN2C(=O)c3ccccc3C2=O)n1 | -50
Cc1cc(=O)oc2cc(OCC(=O)OCc3nnc(-c4ccccc4)o3)ccc12 | -6
CCOC(=O)c1cnc(-n2nc(C)cc2C)nc1NC(C)c1ccccc1 (centres undefined) | 49*
Cc1c(C(=O)Nc2ccccc2)sc2nc(-c3ccccc3)cn12 | -54
C/C(N)=C(/C#N)C(=O)CSc1nc2ccc(C)cc2[nH]1 | -77
COc1cccc(N2CCN(c3ncnc4c3[nH]c3ccccc34)CC2C)c1 (centres undefined) | 85*
Cc1ccc(C)c(NC(=O)CSc2nnc(-c3ccncc3)n2N)c1 | 0
Cc1ccsc1C(=O)OCC(=O)Nc1sccc1C(N)=O | -74
CC(C)(C)c1ccc(-c2noc(CCC(N)=O)n2)cc1 | 87*
O=C(Cn1cc2c(n1)CCCC2)NCC1CCCO1 (centres undefined) | 4
CC1(C)CC(=O)C2=C(C1)Oc1nc3ccccc3cc1C2C(C#N)C#N (centres undefined) | 81*
CC(=O)c1cccc(NC(=O)N2CCCC2C(=O)Nc2c(C)cccc2C)c1 (centres undefined) | 23
COC(=O)c1ccc2c(=O)n(CCN3CCOCC3)c(SCC(=O)NC3CCCCC3)nc2c1 | -8
COC(=O)C1CCN(C(=O)NC(C)(C)C)CC1 | 18
O=C(Nc1nccs1)c1ccc(NC(=O)c2ccco2)cc1 | -56
CCSc1nnc(Nc2ccccc2)s1 | -54
Cc1cccc(Cn2c(N3CCCCC3C)nc3c2c(=O)[nH]c(=O)n3C)c1 (centres undefined) | 6
COc1cccc(NC(=O)CN2CCN(c3ccccc3F)CC2)c1 | -14
C=CCn1c2ccccc2c2nnc(SCCCn3c(=O)[nH]c4ccccc43)nc21 | 6
COc1ccc(CNC(=O)CCc2nc(-c3ccccc3F)no2)c(OC)c1 | 3
CC1(C)CC(=O)c2cnc(NCc3ccco3)nc2C1 | 1
Cn1c(SCC(=O)N2CCCCC2)nnc1-c1ccc(S(=O)(=O)N2CCOCC2)cc1 | 10
Cc1c(C(=O)OCCOC(C)C)[nH]c2c1C(=O)CC(C)(C)C2 | 8
C=CCN(C(=O)CCC(=O)Nc1cc(C)on1)C(C(=O)NC(C)(C)C)c1cccc(OC)c1OC (centres undefined) | 6
CCC(=O)c1ccccc1OCCSc1nc(C)cc(=O)[nH]1 | 13
SMILES | SF1 inhibitor
COC(=O)c1ccc(=O)n(-c2ccc(OC)cc2)c1 | 16
c1ccc(-c2cccc(-c3ccccn3)n2)nc1 | 87*
CCC(OC(=O)CCc1nc2ccccc2[nH]c1=O)C(=O)c1ccccc1 (centres undefined) | 6
CCOC(=O)CNc1nc(OCC#N)nc(N2CCOCC2)n1 | 3
Cc1nc2nc(-c3ccccc3)cn2nc1C | 55*
CCOC(=O)c1cc(-c2ccco2)nc2c1c(C)nn2-c1ccccc1 | 10
Cc1cc(C)c(C(=O)CSc2n[nH]c(=O)n2C2CC2)cc1C | 12
O=C(NC(NCc1ccccn1)(C(F)(F)F)C(F)(F)F)c1ccco1 | -1
CCOC(=O)c1cnn2c(C)cc(-c3ccccc3)nc12 | -65
Cc1cnc(C(=O)Nc2nnc(C(C)C)s2)cn1 | -68
COc1ccc(CCNC(=O)c2nonc2N)cc1OC | 1
COc1ccc(CC(=O)Nc2ccc(S(=O)(=O)NCC3CCCO3)cc2)cc1 (centres undefined) | 7
CCCCCCC(=O)c1c(C)[nH]c(C(=O)OCC)c1C | -53
COc1ccc2[nH]c3nc(SC(C)C)nnc3c2c1 | 63*
COc1ccccc1C(=O)Nc1ccc2c(c1)OCCO2 | -76
CCOC(=O)C1=C(C)N(C)C(C)=C(C(=O)OCC)C1c1cccnc1 | -16
CC1=CC=CC2=NC(=O)CC(C)(C(=O)N(CC(=O)NC(C)C)C3CCCC3)N12 (centres undefined) | 15
COC(=O)C(Cc1ccc(O)cc1)NC(=O)c1ccccc1OC (centres undefined) | -3
Fc1ccc2[nH]c3c(N4CCN(c5ccccc5)CC4)ncnc3c2c1 | 60*
Cc1cc(F)ccc1S(=O)(=O)Nc1ccccc1C(=O)Nc1ccc2[nH]c(=O)[nH]c2c1 | 9
CCC(C)[C@H](NC(=O)NCc1cccs1)C(=O)O (some centres undefined) | -17
c1ccc(-n2ncc3c(NCc4ccco4)ncnc32)cc1 | -77
O=C1c2ccccc2C(=O)C1c1nccc2ccccc12 | 60*
CN(C)c1ccc2c(c1)OC(N)=C(C#N)C2c1cccc(F)c1 (centres undefined) | 56*
CCc1ccc2[nH]cc(C(=O)N3CCCCCC3)c(=O)c2c1 | 1
CC(=O)CC1OC(=O)C(Br)=C1NCc1ccccc1 (centres undefined) | 79*
c1ccc2sc(NC3=NCN(Cc4ccc5c(c4)OCO5)CN3)nc2c1 | 7
Cn1c(NC(=O)c2ccccc2F)cc(=O)n(C)c1=O | -17
Cn1cc(/C=N/n2cnc3scc(-c4ccc(Cl)cc4)c3c2=O)c2ccccc21 | 81*

Source: PubChem BioAssay (The Scripps Research Institute Molecular Screening Center)
